{"source": "PubChem BioAssay AID1159606", "about": "(Sanford-Burnham Center for Chemical Genomics, 2016)", "note": "About 7,300 (2%) of roughly 360,000 compounds were called active. Shown is part of a subset that was picked to be rich in actives. Unmarked numbers belong to inactive results. Rule as the data show it: active = inhibition above about 50%; inactive = the rest."}
{"experiment": "inhibitors of TWEAK-Fn14 signaling, primary screen, luciferase reporter cells, uHTS (AID 1159606)", "settings": "TWEAK-stimulated Fn14 reporter cells, luciferase luminescence, 8 h; at 10 µM; stronger effect = higher value"}
{"compound": "Cc1ccc(N(CC(=O)Nc2cc(C)cc(C)c2)S(=O)(=O)c2cccc3nonc23)cc1", "inhibition": "9.38%"}
{"compound": "COc1cc(N2C(=O)CSC2=S)cc(OC)c1OC", "inhibition": "58.5% (active)"}
{"compound": "O=C(NCCc1ccc(F)cc1)c1n[nH]c2ccccc12", "inhibition": "-18.2%"}
{"compound": "COc1cccc2sc(N(CCCN(C)C)C(=O)CCS(=O)(=O)c3ccccc3)nc12", "inhibition": "77.6% (active)"}
{"compound": "CC(=O)c1c(C)[nH]c(C(=O)OCC(=O)Nc2c(C)cccc2C)c1C", "inhibition": "12.5%"}
{"compound": "O=C1OC(Oc2ccc(Br)cc2)(c2ccccc2)c2ccccc21", "note": "(centres undefined)", "inhibition": "7.48%"}
{"compound": "CC(C)(C)n1ncc2c(=O)n(Cc3ccc(Cl)cc3)cnc21", "inhibition": "68.2% (active)"}
{"compound": "CCN1/C(=C\\c2ccc3ccccc3[n+]2CC)Sc2cc(C)ccc21", "inhibition": "57.2% (active)"}
{"compound": "COc1ccc(-n2c(-c3ccc(Cl)cc3)n[nH]c2=S)c(OC)c1", "inhibition": "0.97%"}
{"compound": "COC(=O)c1cc2n(n1)CCCNC2=O", "inhibition": "-0.66%"}
{"compound": "COCCOC(=O)c1c(C)oc2cc(Br)c(OCC(N)=O)cc12", "inhibition": "-6.98%"}
{"compound": "O=S1(=O)CC(N2CCSCC2)CN1Cc1cn(Cc2cccc(Cl)c2)nn1", "note": "(centres undefined)", "inhibition": "0.68%"}
{"compound": "COc1ccc(NC(=O)/C(Cl)=C(/Cl)S(=O)Cc2ccc(C)cc2)cn1", "note": "(centres undefined)", "inhibition": "97.5% (active)"}
{"compound": "CC1(NC(=O)CCS(=O)(=O)c2ccc(Cl)cc2)CCS(=O)(=O)C1", "note": "(centres undefined)", "inhibition": "17.8%"}
{"compound": "CCc1ccc(C(CNc2nc(C(F)(F)F)nc3ccccc23)N(C)C)cc1", "note": "(centres undefined)", "inhibition": "9.86%"}
{"compound": "COc1nc(N(C)C)nc(N2CC(=O)N(CCNS(=O)(=O)c3ccc(C)cc3)C2=N)n1", "inhibition": "-3.28%"}
{"compound": "COc1ccc(-c2noc(CNC(=O)C(C)Oc3ccccc3)n2)cc1", "note": "(centres undefined)", "inhibition": "-2.29%"}
{"compound": "COc1ccc(-c2ccc(CN3C(CC(C)C)C(=O)N(Cc4cn(CC5CCCCC5)nn4)CCS3(=O)=O)cc2)cc1", "note": "(centres undefined)", "inhibition": "24.8%"}
{"compound": "Cc1ccccc1-c1csc(C(O)c2cccc(Cl)c2)n1", "note": "(centres undefined)", "inhibition": "-4.88%"}
{"compound": "COc1ccc(OC)c(NC(=O)c2ccc3c(c2)CCN3S(C)(=O)=O)c1", "inhibition": "-3.45%"}
{"compound": "COc1cc(NC(=O)COc2ccccc2Cl)ccc1NC(=O)C(C)C", "inhibition": "-5.09%"}
{"compound": "CN1CCN(S(=O)(=O)c2ccc(N3CCN(S(=O)(=O)c4cccs4)CC3)nc2)CC1", "inhibition": "-14.8%"}
{"compound": "Cc1noc(C)c1C(=O)NCC1COc2ccccc2O1", "note": "(centres undefined)", "inhibition": "-8.54%"}
{"compound": "CCc1ccccc1NC(=O)c1cc(-c2ccc3c(c2)OCO3)on1", "inhibition": "-6.05%"}
